From PubChem BioAssay
KB-V1 cytotox = KB-V1 MDR subline cytotoxicity; Potency, µM (highest dose often 46.1 µM), hits mostly cytotoxic; 400,000 tested, 3.4% active; KB-V1 MDR cells viability, CellTiter-Glo, 72 h; also: nearly all actives have a fitted effect of over 60% in size
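KB-V1, DMEM (no phenol red) + 10% FBS; cpd pin-transferred, titration series; 72 h, 37 degrees C; CellTiter-Glo, luminescence. Data normalized, curve-fit.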
PINK1 modulator = changes PINK1 expression; 410,000 tested, 0.2% active; Potency, µM (highest dose often 76.6 µM), usual class: activators; PINK1 immunofluorescence, high-content cytometry, 24 h; active = well fitted activation curve with a large enough effect; inconclusive = small, poorly fitted or top-dose-only effect; cell line not stated here; also: nearly all actives have a fitted effect of over 65% in size
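Compound titrations (5 concentrations, 24 h) on a stable cell line; DMSO and CCCP controls. Endpoint: fixed-cell PINK1 immunofluorescence with mitochondrial, cell and nuclear markers, scanned by microplate cytometer.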
SW480 rereplic = induces DNA re-replication in SW480 colon adenocarcinoma cells | SW480 DNA re-replication, Hoechst DNA content imaging, 48 h | Potency, µM (top dose mostly 46.1 µM), hits mostly activators | 340,000 tested, 1.8% active; also: nearly all actives have a fitted effect of over 55% in size
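Image-based read-out: total Hoechst fluorescence of nuclei (405 nm excitation, 500-530 nm emission), with hits raising the fraction of high-intensity nuclei. SW480 colon cells incubated 48 hr with compounds at 37 C.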
MCF10A rereplic = inducers of DNA re-replication in MCF 10A breast cells | MCF 10A DNA re-replication, Hoechst nuclear intensity, 48 h | Potency, µM (series often up to 46.1 µM), most hits filed as activators | 350,000 tested, 2.9% active; also: nearly all actives have a fitted effect of over 50% in size
KB-3-1 cytotox = kills parental KB-3-1 adenocarcinoma cells; KB-3-1 viability, CellTiter-Glo ATP luminescence, 72 h; Potency, µM (titrated, usually from 46.1 µM), actives largely listed as cytotoxic; 400,000 tested, 1.4% active; also: nearly all actives have a fitted effect of over 60% in size
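Luminescent ATP read-out (CellTiter-Glo) measures survival of drug-naive KB-3-1 cells after 72 h compound exposure at 37 °C. Titration series was screened from lowest to highest concentration, with DMSO vehicle plates as background controls.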
PTAP TSG101 blk = blocks PTAP/TSG101 interaction to inhibit HIV-1 budding. Fluorescence polarization, FITC-PTAP peptide / Tsg101 binding. Potency, µM (highest dose often 115 µM), most hits filed as inhibitors. Q99816. 340,000 tested, under 10 active; active = well fitted inhibition curve with a large enough effect in the main read-out, with a control signal flat, not every such curve was filed as active; inconclusive = small, poorly fitted or top-dose-only effect, or effect the other way, or a change in a side signal; inactive = no such curve, though single readings can be large or run the other way
Target sequence (Q99816 whole entry, looked up): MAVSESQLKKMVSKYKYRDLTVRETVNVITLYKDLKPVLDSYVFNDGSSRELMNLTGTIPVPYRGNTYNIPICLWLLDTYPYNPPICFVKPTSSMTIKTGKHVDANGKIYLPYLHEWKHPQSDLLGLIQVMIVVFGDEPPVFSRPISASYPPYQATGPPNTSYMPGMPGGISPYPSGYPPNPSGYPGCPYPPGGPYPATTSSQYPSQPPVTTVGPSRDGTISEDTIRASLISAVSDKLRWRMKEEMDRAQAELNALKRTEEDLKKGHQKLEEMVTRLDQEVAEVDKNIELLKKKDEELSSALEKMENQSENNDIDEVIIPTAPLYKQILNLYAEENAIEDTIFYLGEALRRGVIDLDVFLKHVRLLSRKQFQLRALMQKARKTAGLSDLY
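Tsg101 binding domain (10 uM final) was mixed with compound and a FITC-labeled PTAP peptide (50 nM final) in HEPES pH 7.5 buffer with NaCl, Tween 20, EDTA and TCEP; fluorescence polarization was read after 20 min at r.t.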
Numbers stand for hits; i = inactive; ? = inconclusive; nt = no result given; ! = a repeat was not active; [ ] = remark or other dose. Rows were chosen to be rich in hits. Some 6.8% of all compounds tested hit in one or more screens of this group. Unless noted, calls follow the shape of the dose curve; as a rule, active = well fitted curve in the direction sought with a large enough effect; inconclusive = small, poorly fitted or top-dose-only effect, or another doubt; inactive = no such curve, though single readings can be large; an effect the other way counts as inactive or inconclusive.

SMILES	KB-V1 cytotox	PINK1 modulator	SW480 rereplic	MCF10A rereplic	KB-3-1 cytotox	PTAP TSG101 blk
O=C(N/N=C/c1cc([N+](=O)[O-])ccc1O)c1cccc(N2CCCC2=O)c1	i	i	9.2µM	i	?	i
CCOC(=O)[C@]12CCC=C1N(Cc1ccc(Cl)cc1Cl)C(=O)[C@H](CC(=O)NCc1cccc3ccccc13)C2	?	i	nt	nt	i	nt
O=C(COc1ccc(S(=O)(=O)N2CCOCC2)cc1)N1CCc2ccccc2C1	?	i	i	i	i	i
Cc1ccc2[nH]c3c(c2c1)CCC3=O	?	nt	i	i	i	i
CCOc1ccc2oc(=O)cc(CN3CCN(C(=O)c4ccc(Cl)cc4)CC3)c2c1	nt	i	nt	nt	nt	nt
COc1cc(C=O)ccc1OCc1ccncc1	i	i	i	i	i	i
COc1ccc2c(c1)CCc1c(C(=O)NCc3cccnc3)noc1-2	8.2µM	i	i	i	?	i
CCOC(=O)c1c(C)[nH]c(C(=O)CSc2ccc(Cl)cc2)c1C	18µM	i	i	i	i	i
O=C1C(Cc2ccccc2)Nc2ncnc(N3CCc4ccccc4C3)c2N1Cc1ccc(Cl)cc1 (stereo not drawn)	26µM	i	?	23µM	i	i
Cc1cccc(-n2c(SCc3ccc(C#N)cc3)nnc2-c2c[nH]c3ccccc23)c1	3.3µM	i	i	i	?	i
Cc1oc(-c2cccc(Cl)c2)nc1CN1CCCC(C(=O)NCc2ccc(Cl)cc2)C1 (stereo not drawn)	i	i	nt	nt	i	nt
CC(C)C(=O)Nc1cccc(NC(=O)c2cccc([N+](=O)[O-])c2)c1	i	i	i	i	i	i
Cc1ccc(SC[C@H](C)CN2CC[C@H](C)CCC2=O)cc1	18.4µM!	i	?	?	?	i
O=C(CCn1c(=O)c2ccccc2n(Cc2ccc(F)cc2Cl)c1=O)NCc1ccc2c(c1)OCO2	i	i	nt	nt	i	nt
COc1ccc(C)cc1N(C(=O)c1snc(C(N)=O)c1N)C(C(=O)NC1CCCCC1)c1ccc(C)o1 (stereo not drawn)	21µM	i	?	i	?	i
Cc1nc2c(ccc3nc(NC(=O)C4CC4)sc32)s1	21µM	i	?	i	?	i
Cc1ccc(-n2c(SCC3CCCCO3)nnc2-c2ccco2)cc1 (stereo not drawn)	21µM	i	i[9.22 µM]	i	?	i
Fc1ccc(Nc2nc(N3CCOCC3)nc(N3CCOCC3)n2)cc1Cl	i	i	18.4µM	i	i	i
O=C(CN(Cc1ccccc1)S(=O)(=O)c1ccccc1)N/N=C/c1ccc([N+](=O)[O-])cc1	2.1µM	i	?	i	i	i
COC1C(CO)OC(n2c3c(Cl)cccc3c3c4c(c5c6cccc(Cl)c6[nH]c5c32)C(=O)NC4=O)C(O)C1O (stereo not drawn)	i	40µM	1.6µM	i	8.2µM	?
CCC1CCCCN1C(=O)c1cc(-c2ccc(Cl)c(Cl)c2)on1 (stereo not drawn)	20.6µM	i	i	?	i	nt
CCN(c1ccccc1)S(=O)(=O)c1ccc(Cl)c(NC(=O)CN(C)Cc2cccc(F)c2)c1	16µM	i	i	?	?	i
Cc1ncc2c(c1CNC(=O)c1cncs1)CCN(C(=O)c1csc(-c3cccs3)n1)C2	nt	i	nt	nt	nt	nt
COCC(=O)Nc1cc(C(=O)N2CCc3ccccc3C2)c2c(c1)nc(-c1ccncc1)n2C	nt	i	nt	nt	nt	nt
C=C1CC2(CC(c3ccccc3)OC(c3ccccc3)C2)OC1=O (stereo not drawn)	?	i	?	11.6µM	?	i
SMILES	KB-V1 cytotox	PINK1 modulator	SW480 rereplic	MCF10A rereplic	KB-3-1 cytotox	PTAP TSG101 blk
CC1=Nc2cc(C(=O)NC3CCCC3)ccc2Sc2ccc(C)cc21	1.3µM	i	nt	nt	1.46µM	nt
COC(=O)c1ccc(CSc2nnc(-c3c[nH]c4ccccc34)n2-c2ccccc2)cc1	i	i	?	?	?	i
COc1ccc2c(c1)c1ncn(Cc3ccc(F)cc3)c(=O)c1n2C	i	i	i[9.22 µM]	i	i	i
Fc1ccccc1-c1nnc2n1N=C(c1ccc(OC(F)F)c(OCC3CC3)c1)CS2	i	i	i	i	i	i
COC(=O)c1cc(=O)n2c(sc3ccccc32)c1C#N	i	i	23µM	21µM	i	i
CCCCCCSc1cc(-c2nc3cc(C)ccn3c2NCCCC)ccc1OC	21µM!	?	i	?	i	i
Cc1noc(C)c1S(=O)(=O)Nc1ccc(C(C)C)cc1	i	i	?	23µM	i	i
O=[N+]([O-])c1ccc(NN=Cc2cc(Br)ccc2O)nc1	?	i	0.73µM	i	i	i
C=CCOc1c(Cl)cc(CNc2ccc(N(C)C)cc2)cc1OC	5.2µM	?	?	?	?	i
O=C1N/C(=N/NC(=O)c2cccc3ccccc23)S/C1=C\c1ccccc1OCc1ccccc1	i	i	i	23µM	?	i
Cc1ccc(S(=O)(=O)N(C)C)cc1NC(=S)NC(C)CCCC(C)C (stereo not drawn)	?	?	i	?	?	i
Cc1noc(C)c1COc1ccccc1C(=O)Nc1cccc(S(=O)(=O)N(C)C)c1	15µM	i	i	i	i	i
CN1CCN(NC(=O)c2cccc(S(=O)(=O)N3CCCCCC3)c2)CC1	i	i	i	i	i	i
CC(C)CNC(=O)c1cccc(NC(=O)c2ccco2)c1	i	nt	i	i	i	i
O=c1[nH]c(CCC2CCCC2)nc2ccccc12	16µM	i	i	i	i	i
COc1ccc(NS(=O)(=O)c2cc(NC(=O)c3ccc(Cl)cc3)ccc2N2CCOCC2)cc1	5.8µM	i	1.5µM	2.3µM	?	i
Cc1cccc(-c2nc3scc(CCNC(=O)c4ccc(Br)o4)n3n2)c1	i	i	nt	nt	i	nt
CN(Cc1ccccc1)Cc1c(O)ccc2ccccc12	i	i	i	i	i	i
Cc1cccc(S(=O)(=O)Nc2ccc(-c3nc4ccc(C)cc4s3)cc2)c1	i	i	?	18µM	i	i
O=C(N/C(=C/c1cccs1)C(=O)N1CCCCCC1)c1ccccc1	21µM	i	i	i	i	nt
Cc1ccc(-c2nc3ccccc3o2)cc1NC(=O)COc1ccccc1C	?	i	nt	nt	i	nt
CCCCOc1ccc(NC(=O)Cn2nnnc2-c2ccccc2F)cc1	nt	i	nt	nt	nt	nt
CC(C)c1cnc2c(c1SCc1ccc([N+](=O)[O-])cc1)c(=O)n(C)c(=O)n2C	nt	i	nt	nt	nt	nt
CC1CCN(S(=O)(=O)c2ccc3c(c2)c(=O)c(C(=O)NC2CCCC2)cn3C)CC1	?	i	i	i	i	i
CCOC(=O)Cc1csc(NC(=O)Nc2ccc(Cl)cc2)n1	?	i	i	i	i	i
CN(C)c1ccc(/C=C2/C[N+](C)(C)C/C(=C/c3ccc(N(C)C)cc3)C2=O)cc1	i	i	?	?	16µM	i
CCSC1=N/C(=C\c2ccccc2)C(=O)N1c1ccc(OC)cc1	i	i	18.4µM	14.6µM	i	i
CCOC(=O)N1CCC(NC(=O)c2cnn(-c3ccc(OC)cc3)c2C2CCN(C(=O)OC(C)(C)C)CC2)CC1	i	i	nt	nt	i	nt
COc1cccc(CNc2nc3ccccc3n2CCN2CCCCC2)c1	?	i	i	i	?	i
CCN(c1cccc(C)c1)S(=O)(=O)c1ccc2c(c1)CCN2C(C)=O	23.1µM	i	?	?	?	i
